Assay outcomes as filed in PubChem BioAssay.
FBW7 act: human FBW7 E3 ligase activation, primary screen; Q969H0; AlphaScreen FBW7–phospho-cyclin E peptide binding, activator screen; normalized activity (activation), % at 26.1 µM; 0.13% of 650,000 active; in the data active means normalized activity above about 1.9%;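 further: purified mutant Fbw7 with reduced substrate affinity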
Target sequence (Q969H0 whole entry, looked up): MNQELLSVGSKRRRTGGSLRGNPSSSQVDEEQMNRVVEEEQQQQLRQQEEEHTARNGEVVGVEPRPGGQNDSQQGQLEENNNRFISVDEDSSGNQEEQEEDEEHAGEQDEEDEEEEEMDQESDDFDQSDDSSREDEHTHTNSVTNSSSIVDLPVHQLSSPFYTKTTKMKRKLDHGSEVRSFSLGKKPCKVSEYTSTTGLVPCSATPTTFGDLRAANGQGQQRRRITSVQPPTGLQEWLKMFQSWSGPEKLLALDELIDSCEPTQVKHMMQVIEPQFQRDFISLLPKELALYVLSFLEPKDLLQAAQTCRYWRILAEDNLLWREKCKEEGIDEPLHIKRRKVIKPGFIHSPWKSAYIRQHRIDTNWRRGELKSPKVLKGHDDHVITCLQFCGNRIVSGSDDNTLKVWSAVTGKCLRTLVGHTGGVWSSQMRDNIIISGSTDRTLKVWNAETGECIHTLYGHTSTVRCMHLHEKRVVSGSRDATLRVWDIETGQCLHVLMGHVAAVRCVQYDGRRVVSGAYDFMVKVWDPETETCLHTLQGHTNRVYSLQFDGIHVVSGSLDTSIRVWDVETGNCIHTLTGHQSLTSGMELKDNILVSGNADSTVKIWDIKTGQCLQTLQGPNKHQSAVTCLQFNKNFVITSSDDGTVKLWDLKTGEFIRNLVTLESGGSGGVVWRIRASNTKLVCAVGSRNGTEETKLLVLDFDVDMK
TEAD-YAP block: TEAD-YAP interaction inhibition; HEK-TIYL cells, TEAD-Gal4/YAP UAS-luciferase luminescence; inhibition, % at 9.12 µM; 1.4% of 640,000 active; AID 1259422; in the data active means inhibition above about 32%;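 further: 0% = median of test compound wells and 100% = reference inhibitor wells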
GPR151 activ: human GPR151 activation. AID 1508602. PathHunter beta-arrestin GPR151 cells, luminescence. activation, % at 11.2 µM. 1% of 650,000 active. Q8TDV0; in the data active means activation above about 4.9%;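 further: 0% = median of compound wells and 100% = cells with positive control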
MITF inh: blocks human microphthalmia-associated transcription factor; 0.91% of 650,000 active; AlphaScreen MITF homodimerization, bead proximity signal; inhibition, % at 2.6 µM; AID 1259374; O75030; in the data active means inhibition above about 50%;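 further: 0% = vehicle wells with protein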
GPR151 conf act: confirmation of human GPR151 activators. shares compounds with GPR151 activ. GPR151 PathHunter beta-arrestin cells, luminescence, 90 min; % of EA-reagent control over plate median. activation, % at 11.2 µM. 6,700 tested, under 10 active. AID 1508609;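 active means mean percent activation across replicates above the confirmation screen cutoff of 4.91%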
GPR119 counter: counter-screen for GPR151 activators: effect on human GPR119. shares compounds with GPR151 activ. GPR119 PathHunter beta-arrestin cells, luminescence, 90 min; 0 = compound-well median, 100 = enzyme-acceptor control. activation, % at 11.2 µM. 0.3% of 6,700 active. AID 1508611;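 active means mean percent activation in the counterscreen above 29.09%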;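 further: counterscreen on off-target GPR119 to flag nonselective hits from the GPR151 activator screen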
Numbers without * were called inactive; · = no result given; ! = not active in a repeat. Shown are actives, neighbours in structure and some others; about 3.5% of the full set was active somewhere.

SMILES	FBW7 act	TEAD-YAP block	GPR151 activ	MITF inh	GPR151 conf act	GPR119 counter
O=C1c2cccc([N+](=O)[O-])c2C(=O)N1Cc1ccco1	-0.3	7.0	5.2*	13.7	-0.6	-11.8
Cc1ccc2c(c1)CN(CCNC(=O)Cc1cc(=O)oc3cc(C)ccc13)CC(C)O2 (configuration not stated)	0.0	4.0	0.9	15.3	·	·
NC(=O)c1c(NC(=O)CN(C(=O)C2CCC2)C2CCCCC2)sc2c1CCCC2	-0.2	-0.7	0.3	0.8	·	·
CC1CCCCC12NC(=O)N(CC(=O)Nc1ccc(Cl)cc1[N+](=O)[O-])C2=O (configuration not stated)	0.1	-8.2	-0.7	-5.0	·	·
CN(C)c1c(C(=O)N2CC(=O)Nc3ccccc32)cc([N+](=O)[O-])cc1[N+](=O)[O-]	0.0	6.1	0.7	17.4	·	·
CCOC(=O)C1=C(C)OC(N)=C(C#N)C1c1ccc(OC)c(OCC)c1 (configuration not stated)	0.0	0.6	5.2*	-21.8	0.1	9.8
O=c1oc2ccccc2n1CCOc1ccc(Cl)cc1	0.0	-52.2	-1.5	-0.6	·	·
CC12CN3CC(C)(CN(C1)C3c1ccccc1Cl)C2 (configuration not stated)	-0.1	5.0	5.5*	9.2	-0.7	-5.2
CCCN(CCC)C(=O)CSc1nc2nc(C)c(Cc3ccccc3C)c(C)n2n1	0.0	12.7	5.0*	9.3	-0.1	2.3
CCOCCn1ccc2c(OCC(=O)Nc3ccc(F)cc3F)cccc2c1=O	0.0	4.1	1.7	6.4	·	·
CC(C)(C)NC(=O)C(c1ccccc1F)N(Cc1ccccc1F)C(=O)c1csnn1 (configuration not stated)	0.2	0.1	0.3	2.3	·	·
COc1ccc([N+](=O)[O-])cc1NC(=O)COC(=O)CC(c1ccccc1)c1ccccc1	-0.3	-8.5	5.2*	4.0	0.3	-4.3
Cc1ccccc1NC(=O)c1cc2c(CO)cnc(C)c2oc1=Nc1ccccc1	0.2	3.1	0.7	12.2	·	·
CCOc1ccc(NC(=O)CC2S/C(=N\N=C(/C)c3ccc(Cl)cc3)NC2=O)cc1 (configuration not stated)	0.2	3.7	6.7*	5.3	0.1	-9.4
Clc1cc2c(cc1-c1nc(-c3ccccc3)c(-c3ccccc3)[nH]1)OCO2	0.1	-1.0	6.6*	46.7	2.5	19.7
CCN(CC)C(=O)C1CCCN(c2nccc(Nc3ccc(N4CCOCC4)cc3)n2)C1 (configuration not stated)	0.1	6.7	-0.9	3.6	·	·
Cc1ccc(C(=O)NCc2nc(-c3ccccc3)no2)cc1	0.0	12.1	0.3	-0.4	·	·
CC1=C(C(=O)OCCOc2ccccc2)C(c2coc3ccc(Cl)cc3c2=O)C2=C(CCCC2=O)N1 (configuration not stated)	0.0	-0.8	-0.5	-16.3	·	·
C=CCNC(=S)NC(=O)c1cccc(C)c1	-0.1	-9.9	0.6	13.8	·	·
CC[n+]1c(/C=C2\Sc3ccc(C)cc3N2CCO)ccc2ccccc21	-0.3	79.8*	5.4*	18.6	1.9	7.5
CCN(c1ccccc1)c1ncnc2c1cnn2C	0.2	-9.3	5.0*	7.7	-0.2	2.9
COc1ccccc1NC(=O)Cc1c(C(=O)O)n(C)c2ccc(C)cc12	-0.1	3.2	1.2	7.8	·	·
CCN1C(=O)c2cccc3c(NC(=O)Cc4cccc5ccccc45)ccc1c23	0.8	-8.3	0.6	20.2	·	·
COc1cc([N+](=O)[O-])ccc1NC(=O)COC(=O)C(CC(C)C)NC(N)=O (configuration not stated)	0.5	-5.2	5.3*	3.8	0.4	-1.5
O=C(NC1CCC(Nc2ccc3[nH]ncc3c2)CC1)[C@H](O)c1cccc(Cl)c1 (some centres not stated)	-0.1	-4.0	0.7	4.3	·	·
SMILES	FBW7 act	TEAD-YAP block	GPR151 activ	MITF inh	GPR151 conf act	GPR119 counter
Cc1cc(C)cc(C(=O)Nc2ccc3c(c2)CCCN3S(C)(=O)=O)c1	-0.1	-34.0	7.7*	2.5	0.8	11.7
CCOC(=O)C(C(=O)Nc1ccccc1OC)C1CCCCC1 (configuration not stated)	-0.1	2.7	5.1*	4.3	0.1	-3.5
CC(C)NC(=O)c1cnc2scc(-c3ccccc3)n2c1=O	-0.2	2.2	8.5*	3.2	2.3	3.3
Cc1ccc(NC(=O)COC(=O)C2CC2C)cc1 (configuration not stated)	0.8	-12.4	-1.4	-0.9	·	·
OCCNCCCOc1cccc(Cl)c1Cl	-0.3	69.9*	5.5*!	10.7	-0.2	-0.2
Cc1cc(NC(=O)Cn2c(=O)n(-c3ccccc3)c(=O)c3sccc32)n[nH]1	-0.1	3.0	0.2	-14.7	·	·
COc1cc(N)c(Cl)cc1C(=O)OCC(N)=O	0.5	-13.1	-0.3	14.2	·	·
COc1cccc(CCc2nnc(CCC(=O)NCc3csc(C(C)C)n3)o2)c1	0.0	-6.6	-0.2	-3.6	·	·
O=C(Nc1ccc(-c2cn[nH]c2)cc1)[C@@H]1Cc2ccccc2CN1	0.2	-5.2	-0.4	12.9	·	·
CSc1ccc(S(=O)(=O)N2CCN(Cc3ccccc3)CC2)cc1	0.6	-3.7	-1.8	19.8	·	·
CC1Cc2ccccc2N1C(=O)Nc1ccc(F)cc1 (configuration not stated)	0.6	-7.0	5.5*	11.4	-0.6	-20.2
CCSc1sc(CC)cc1C1C(C#N)=C(N)N(N(C)C)C2=C1C(=O)CC(C)(C)C2 (configuration not stated)	0.4	-4.0	5.5*	6.7	0.6	-0.4
Cc1ccc2c(c1)CN(CC(=O)NCc1cc(-c3ccccc3)n[nH]1)CC(C)O2 (configuration not stated)	0.0	-1.6	5.2*	5.6	0.6	6.6
COC(=O)c1c(NC(=O)c2ccc(C)cc2)sc2c1CCCCC2	0.4	-0.6	-1.0	6.0	·	·
NCCCC[C@@H]1NC(=O)[C@H]2CN(Cc3ccc(Cl)s3)CCN2C1=O	-0.2	6.7	-2.0	-1.8	·	·
CCCNc1ncnc2c1cnn2-c1ccccc1	0.2	8.0	-2.6	12.7	·	·
COc1cc(Cl)cc(/C=C2\C(=O)NN(c3ccccc3)C2=O)c1O	-0.1	-0.7	5.7*	-4.1	1.0	18.2
Cc1ccc(S(=O)(=O)N2CCC(C(=O)NCC(=O)C(C)(C)C)CC2)cc1	-0.1	1.1	-0.3	0.4	·	·
CC(C)[C@@H](Cn1nc(-c2ccc(F)c(F)c2)ccc1=O)NC(=O)c1ccc(=O)[nH]n1	-0.1	-0.4	9.0*	5.9	0.1	4.7
O=C(CCC(=O)OCc1ccc([N+](=O)[O-])cc1Cl)Nc1cccc2cccnc12	0.9	-2.9	-1.6	18.8	·	·
Cc1ccccc1-c1nc(-c2ccc(Cl)cc2)no1	0.1	-11.4	5.1*	0.6	-0.4	-4.3
OCCNc1nc(-c2csc3ccccc23)nc2c1ncn2Cc1ccc(C(F)(F)F)cc1	0.0	2.8	6.1*	3.5	0.8	0.6
Nc1c(Br)cc2c(c1Br)C(=O)c1ccccc1C2=O	0.3	-24.9	-0.5	-4.3	·	·
CC[n+]1c(/C=C2\Sc3ccc(-c4ccccc4)cc3N2CCO)ccc2ccccc21	-1.4	90.7*	22.4*	10.8	-0.5	0.8
CCNc1nc(NCC)n2c(SCC(=O)Nc3cc(C)cc(C)c3)nnc2n1	-0.1	2.7	0.5	3.9	·	·
CCc1c(C)nc2nncn2c1NC1CC1	-0.1	-11.3	-2.2	2.2	·	·
COc1cc(CN2CCNC(=O)C2CC(=O)N(C)Cc2ccno2)cc(OC)c1 (configuration not stated)	-0.1	9.4	6.1*	-1.0	0.0	-1.9
